# High-throughput results: PubChem, several laboratories
# An excerpt weighted towards active compounds, which were near 2% of everything screened.
# cytoskel mod – alters cytoskeleton assembly in HUVEC cells | HUVEC TNFa F-actin phalloidin imaging, high content | inhibition, % at 2 µM | 91,000 tested, 0.18% active | AID 836;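 active = inhibition above the batch mean plus 3 SD and confirmed as a hit by visual image inspection, cut at about 30% in these data, passing the limit was not always enough; inconclusive = above the inhibition threshold but rejected on visual inspection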
# PLAP act – activates human placental alkaline phosphatase. purified PLAP enzyme, luminescent substrate read-out; stronger effect = higher value. 96,000 tested, 1.2% active. activation fold at 20 µM. P05187; in the data active = activation fold above about 2
# Target sequence (P05187 whole entry, looked up): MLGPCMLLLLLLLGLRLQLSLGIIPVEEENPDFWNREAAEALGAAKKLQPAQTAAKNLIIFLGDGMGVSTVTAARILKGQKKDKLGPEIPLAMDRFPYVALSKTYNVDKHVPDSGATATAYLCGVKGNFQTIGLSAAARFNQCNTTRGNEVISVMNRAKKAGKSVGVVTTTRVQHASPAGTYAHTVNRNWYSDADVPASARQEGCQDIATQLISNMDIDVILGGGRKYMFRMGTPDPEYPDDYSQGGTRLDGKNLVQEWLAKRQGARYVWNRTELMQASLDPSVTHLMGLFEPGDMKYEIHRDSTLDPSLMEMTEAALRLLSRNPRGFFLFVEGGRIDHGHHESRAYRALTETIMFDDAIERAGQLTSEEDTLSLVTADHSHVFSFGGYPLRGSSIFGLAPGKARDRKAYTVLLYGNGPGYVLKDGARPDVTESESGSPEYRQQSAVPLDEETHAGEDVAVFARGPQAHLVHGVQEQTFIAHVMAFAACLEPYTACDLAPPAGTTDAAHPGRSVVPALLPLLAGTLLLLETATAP
# VCAM1 TNFa inh – reduces TNF alpha induced VCAM1 expression in HUVEC. HUVEC TNFa-induced VCAM-1 immunofluorescence, high-content imaging. inhibition, % at 2 µM. 95,000 tested, 0.48% active. AID 802;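 active = inhibition above the batch mean plus 3 SD, with images confirmed as a hit by eye, cut at about 37% in these data; inconclusive = inhibition above that limit but hit not confirmed in images; inactive = inhibition not above that limit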;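 also: 0% = TNF-stimulated DMSO wells and 100% = unstimulated control wells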
# TNFa cytotox – toxic to HUVEC cells under TNF alpha stimulation; 93,000 tested, 0.17% active; HUVEC TNFalpha-stimulated, Hoechst cell count, imaging; cell count reduction, % at 2 µM; AID 848;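 active = cell count reduction exceeding the screen mean by over 5 SD, scaled to untreated wells per plate, cut at about 78% in these data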;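 also: cells counted after 24 h of TNF alpha exposure following the 1 h pretreatment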
# E-sel TNF inh – TNF alpha driven E-selectin expression inhibition; HUVEC TNFa-induced E-selectin immunofluorescence, high content; inhibition, % at 2 µM; 120,000 tested, 0.71% active;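 active = inhibition above the batch mean plus 3 SD, and confirmed as a hit on visual image review, cut at about 43% in these data; inconclusive = passes the inhibition cutoff but fails visual image review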;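 also: 0% = TNF-stimulated DMSO wells and 100% = unstimulated control wells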
# Active calls of the source: *; u = inconclusive; x = no result given.
SMILES,cytoskel mod,PLAP act,VCAM1 TNFa inh,TNFa cytotox,E-sel TNF inh
CCOc1cc(/C=N\NC(=O)Cc2ccccc2)ccc1OCC(=O)Nc1ccc(C)c(C)c1,-15,1,52*,15,-9
COc1ccc(CCNC(=S)NC2CCN(Cc3ccccc3)CC2)cc1,x,x,x,x,-5
CCn1c(-c2cc(-c3cc(OC)ccc3OC)nc3ccccc23)n[nH]c1=S,3,2.3*,8,-10,23
Cc1nc(CS(=O)(=O)c2ccc(Cl)cc2)cc(Sc2ccc(Cl)cc2)n1,21,1.5,6,-6,13
CCOC(=O)c1ccc(NC(=O)CC2C(=O)N(c3cccc(OC)c3)C(=O)N2CCOC)cc1 (centres undefined),19,1.4,-5,-13,-2
COc1ccc(CC(=O)N2N=C(C)CC2(O)c2cccnc2)cc1 (centres undefined),-17,2.1*,12,-6,-8
Cc1cc(=O)oc(C)c1C(=O)Nc1c(C)n(C)n(-c2ccccc2)c1=O,0,1.1,21,-19,x
COc1cc2c3nnc(-c4ccc(F)cc4)c-3cn(Cc3ccc(F)cc3)c2cc1OC,-4,1.7,3,-17,-7
O=C1NC(=S)N(c2cccc(Cl)c2)C12CCCCC2,x,x,x,x,-33
COc1ccc(N2C(=O)CCC(C(=O)c3ccccc3)=C2C)cc1,x,0.9,x,x,-5
CCCCNc1ccccc1C(=O)OCC(=O)Nc1ccc(S(N)(=O)=O)cc1,-11,2.1*,13,-6,9
Cc1ccc(NC(=O)Cn2nnc(-c3ccccc3NC(=O)c3cccs3)n2)cc1,-3,0.8,60*,55,-70
Cc1ccc(C(=O)c2cn[nH]c2-c2ccccc2O)cc1,x,2*,5,-18,-30
COc1ccc(N(CC(=O)Nc2ccc(C)c(C)c2)S(=O)(=O)c2c(C)n[nH]c2C)cc1,-2,2.1*,1,-12,23
O=S(=O)(c1ccc2c(c1)C(=NO)c1cc(S(=O)(=O)N3CCCCC3)ccc1-2)N1CCCCC1,60*,1,100*,90*,6
C=CCn1c(SCC(=O)Nc2ccc(C(=O)OCC)cc2)nnc1-c1sc(N)nc1C,-8,1.1,92*,-8,-17
Cc1ccc(CC(=O)Nc2ccccc2N2CCOCC2)cc1C,-3,1.4,-3,-7,13
Cc1cccnc1N(C(=O)Nc1ccccc1)C1=NCC(C)(C)S1,8,0.8,42*,57,-5
C=CCn1c(-c2ccccc2OC)n[nH]c1=S,x,x,x,x,-12
C/C(=N/NC(N)=S)c1ccc(Br)s1,x,x,x,x,5
O=C(O)c1ccc2c(=O)n3c(nc2c1)/C(=C/c1cccc(Cl)c1Cl)CCCC3,x,x,x,x,6
O=C(COC(=O)c1ncc(Cl)c(Cl)c1Cl)NC(=O)NCc1ccccc1,x,x,x,x,-21
COC(=O)c1cccc(S(=O)(=O)N(Cc2ccco2)Cc2cc3ccc(OC)cc3[nH]c2=O)c1,-28,1.2,87*,61,x
CCOC(=O)CC1Sc2ccccc2NC1=O (centres undefined),6,1,-3,3,5
Cc1ccc(S(=O)(=O)N2CCN(C3CC(=O)N(CCc4ccccc4)C3=O)CC2)cc1C (centres undefined),9,1.1,12,-6,x
SMILES,cytoskel mod,PLAP act,VCAM1 TNFa inh,TNFa cytotox,E-sel TNF inh
COc1cc(-c2nnc(-c3ccccc3)o2)cc(OC)c1OC,-4,x,-15,-6,2
CCC(=O)Nc1nc(-c2ccccc2)ns1,-10,x,58*,x,12
O=C(CSc1nnc(-c2ccc(Cl)cc2Cl)n1C1CCCCC1)N1CCCC1,13,2*,-12,-2,-10
COc1cc(S(=O)(=O)N2CCCCC2)ccc1NC(=O)c1ccc(F)cc1,-7,1,11,-1,-9
CCc1ccc(CN(C)C(=O)c2cc(COc3c(F)cccc3F)on2)cc1,x,x,x,x,83*
Fc1ccc(CNc2nc(-c3ccccc3)nc3ccccc23)cc1,x,x,x,x,100*
C=CCc1ccc(OCCCCN2CC(C)OC(C)C2)c(OC)c1 (centres undefined),x,2*,23,-6,23
Cc1ccccc1CSc1nsc(N)n1,13,1.1,5,-5,-4
COc1ccc(OC)c(-n2c(-c3cc(-c4ccc(F)cc4)n[nH]3)n[nH]c2=S)c1,-8,2*,-3,8,-25
O=C(CSCc1ccc(F)cc1)NCc1ccco1,6,1.3,-23,-37,-21
O=C(c1ccc(CSc2nc3ccncc3[nH]2)cc1)N1CCCCC1,x,x,x,x,-5
COc1ccc(CNC(=O)C(CCSC)NS(=O)(=O)c2ccccc2F)cc1 (centres undefined),x,x,x,x,79*
Cc1ccc(NC(=S)NNC(=O)c2cn(C)nc2C)cc1,10,2.3*,4,-20,15
COC(=O)Cn1nc(-c2ccc(C)cc2)c2ccccc2c1=O,x,x,x,x,-13
C/C(=N\NC(=O)C1CCCN(S(=O)(=O)c2ccccc2)C1)c1ccccn1 (centres undefined),5,2*,-1,-8,-26
Cc1cccc(C(=O)N[C@H](C(=O)OCC(=O)NC(=O)c2cccn2C)C(C)C)c1,x,x,x,x,-6
CCOc1ccccc1C(=O)N1CCN(c2cccc(Cl)c2)CC1,-5,1.1,84*,73,-14
CCCCCn1c(CN(C)Cc2ccccc2)nc2c1c(=O)n(C)c(=O)n2C,6,2*,18,-25,-9
CC(OC(=O)c1cc(=O)[nH]c2ccccc12)C(=O)c1ccccc1 (centres undefined),x,x,x,x,-23
Oc1ccc(N2CCN(c3ncnc4sc5c(c34)CCC5)CC2)cc1,23,1,86*,-18,x
CCc1ccc(N(CC(=O)NCc2ccc(F)cc2)C(=O)c2csnn2)cc1,x,x,x,x,-4
CN(CCC#N)C(=O)COC(=O)c1ccccc1C(=O)c1ccc(Cl)c([N+](=O)[O-])c1,x,x,x,x,100*
COc1cccc2[nH]c3c(N4CCN(Cc5ccc6c(c5)OCO6)CC4)ncnc3c12,12,2.1*,3,-11,x
CCCCNC(=O)Nc1nnc(-c2ccccc2)o1,-17,2.1*,0,-6,0
COCc1nnc(NC(=O)c2ccc(S(=O)(=O)N3CCCc4ccccc43)cc2)o1,x,x,x,x,-23
SMILES,cytoskel mod,PLAP act,VCAM1 TNFa inh,TNFa cytotox,E-sel TNF inh
CCSc1nc2ccccc2n1CC(N)=O,4,x,-8,-25,-28
CC(=O)OCCNC(=O)Cn1cnc2c1c(=O)n(C)c(=O)n2C,x,0.9,x,x,15
CCC(CC)C(=O)NCCCN1CCOCC1,x,x,x,x,18
Clc1ccccc1CSc1nnc(-c2ccccn2)n1Cc1ccco1,-14,1.2,-20,-14,x
Cc1ccc(NC(=S)NNC(=O)c2nn(C)c(C)c2Cl)cc1,-8,2.3*,-8,0,21
COc1ccc(CC(=O)OCc2cc3ccc(C)cc3[nH]c2=O)cc1,-28,0.9,93*,71,x
COc1ccc(-c2nnc(SCC(=O)Nc3ncc(C)s3)n2-c2ccccc2)cc1OC,2,1.4,-1,0,-10
C=CCN1C(c2ccccc2)=CS/C1=C(\C#N)c1nnc2n1CCCCC2,x,1.6,x,x,63*
COc1ccc(-c2c/c(=N\c3nc(-c4ccccc4)c(C)s3)c3ccccc3o2)cc1O,18,0.7,51*,55,1
COc1ccc(CNC(=O)c2ccc(NC(=O)CC3SC(N4CCCC4)=NC3=O)cc2)cc1 (centres undefined),14,1.3,-1,-32,-30
Cc1nc(-n2[nH]c3c(c2=O)CCCC3)[nH]c(=O)c1Cc1ccccc1,-28,1.9,14,9,16
